Source: publication PMC5540273 (PLoS ONE, 2017)

Key:
Settings in all cases: concentration: 1 μM,replicates: in singlicate; n = 1
DCAMKL2 = test system: T1, DCAMKL2
T1 construct: gene DCLK2

DCAMKL3 = test system: T2, DCAMKL3
T2 construct: gene DCLK3

DDR1 = test system: DDR1
DDR2 = test system: DDR2
DLK = test system: T3, DLK
T3 construct: gene MAP3K12

DMPK2 = test system: T4, DMPK2
T4 construct: gene CDC42BPG

DMPK = test system: DMPK
DRAK1 = test system: T5, DRAK1
T5 construct: gene STK17A

DRAK2 = test system: T6, DRAK2
T6 construct: gene STK17B

DYRK1A = test system: DYRK1A
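Also: KINOMEscan kinase panel screen.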

Row | Compound | %Inh (DCAMKL2) | %Inh (DCAMKL3) | %Inh (DDR1) | %Inh (DDR2) | %Inh (DLK) | %Inh (DMPK2) | %Inh (DMPK) | %Inh (DRAK1) | %Inh (DRAK2) | %Inh (DYRK1A)
1 | Cc1ccc2c(-c3ccnc(Nc4ccc(C(F)(F)F)cc4)n3)cnn2n1 [GW819776] | 0% | 0% | 0% | 4% | 0% | 9% | 0% | 37% | 13% | 37%
2 | Cn1ccc2ncnc(Oc3ccc(NC(=O)Nc4cncc(C(F)(F)F)c4)c(Cl)c3)c21 | 0% | 0% | 100% | 99.9% | 0% | 0% | 0% | 0% | 0% | 0%
3 | CS(=O)(=O)c1cccc(CNc2nc(Nc3ccc4c(c3)[C@@H]3C[C@@H]4CNC3=O)ncc2C(F)(F)F)c1 | 0% | 0% | 0% | 6% | 9% | 0% | 0% | 96.3% | 96.4% | 6%
4 | CSc1nccc(-c2c(-c3ccc(F)cc3)ncn2CCCN2CCOCC2)n1.Cl [SB-217146] | 0% | 0% | 0% | 33% | 0% | 0% | 0% | 0% | 0% | 0%
5 | COC(=O)c1cccc(NC(=O)NC2CCN(c3ccnc(NCc4ccc(F)cc4)n3)CC2)c1 [GSK1379860] | 18% | 3% | 18% | 0% | 17% | 12% | 0% | 0% | 34% | 18%
6 | CN(c1cccc(CNc2nc(Nc3ccc4c(c3)CC(=O)N4)ncc2C(F)(F)F)c1)S(C)(=O)=O | 9% | 86% | 43% | 3% | 4% | 0% | 0% | 99.4% | 97.5% | 74%
